In PubChem BioAssay:
“And” between values parts separate entries of the source, which are not always exact repeats. Equal values may be shown once. The source made the active and inactive calls.

How the values were obtained:
[1] = binders of probe aFSTL3 on microarray, primary screen, stem cell growth factor project, biochemical, small-molecule microarray, fluorescence 635/667 (AID 1064); conditions: higher = more signal;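 note: measures binding of the biotinylated anti-FSTL3 antibody to printed compounds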
[2] = binders from COS7 lysate, DM2A8 probe, primary screen, torsin A project, cell lysate, small-molecule microarray, fluorescence 635/667 (AID 1065); conditions: higher = more signal, COS7 lysate expressing mutant human TOR1A
[3] = binders of probe aFGF2 on microarray, primary screen, stem cell growth factor project, biochemical, small-molecule microarray, fluorescence 635/667 (AID 1067); conditions: higher = more signal;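 note: measures binding of biotinylated aFGF2 protein to printed compounds on slides; z-score merges feature fluorescence and signal-to-noise across triplicate slides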
[4] = binders of probe aFGF10 on microarray, primary screen, stem cell growth factor project, biochemical, small-molecule microarray, fluorescence 635/667 (AID 1071); conditions: higher = more signal;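 note: score merges 667 nm spot intensity and signal to noise from triplicate slides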
[5] = target: Neurogenic locus notch homolog protein 2 (Homo sapiens) (UniProt Q04721); experiment: Notch2 binders on small-molecule microarrays, primary screen, biochemical, small-molecule microarray, 635 nm fluorescence, stem cell growth factors (AID 1073); conditions: Notch2 binding, higher = more signal
[6] = target: Pro-neuregulin-1, membrane-bound isoform (Homo sapiens) (UniProt Q02297); experiment: NRG1 binders on small-molecule microarrays, primary screen, psychiatric disease protein project, biochemical, small-molecule microarray, fluorescence 635/667 (AID 1075); conditions: NRG1 binding, 635 nm fluorescence, higher = more signal;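 note: score combines 667 nm spot fluorescence with signal to noise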
[7] = test system: Neuregulin-1 EGF-like domain; experiment: binders of neuregulin-1 EGF-like domain, primary screen, biochemical, small-molecule microarray, 635 nm fluorescence (AID 1081); conditions: small-molecule microarray binding, higher = more signal;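 note: binding of the protein to compounds printed on small-molecule microarray slides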
[8] = FRG1 promoter luciferase signal modulators, primary screen, FRG1 inhibition for FSHD, cell-based, C2C12 myotubes, firefly/Renilla luciferase, luminescence (AID 1084); conditions: higher = more signal, called active from +8 up or from −8 down
[9] = binders of probe aFST on microarray, primary screen, stem cell growth factor project, biochemical, small-molecule microarray, fluorescence 635/667 (AID 1086); conditions: higher = more signal;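 note: score merges 667 nm fluorescence with signal-to-noise of each printed compound spot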
[10] = binders of probe aHhip on microarray, primary screen, stem cell growth factor project, biochemical, small-molecule microarray, fluorescence 635/667 (AID 1087); conditions: higher = more signal;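 note: score merges spot fluorescence at 667nm with spot signal to noise ratio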
[11] = test system: PRMT1 (protein arginine N-methyltransferase 1); experiment: PRMT1 binders on small-molecule microarrays, primary screen, biochemical, small-molecule microarray, 635 nm fluorescence (AID 1088); conditions: small-molecule microarray binding, higher = more signal;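 note: binding of Prmt1 protein to compounds spotted on small-molecule microarray slides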
[12] = yeast growth modulation, basal conditions, primary screen, YJM789 clinical isolate, OD600, 24 h (AID 1089);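 note: growth of clinical yeast isolate S. cerevisiae YJM 789 seeded 1000 cells per well; test concentration not given here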; conditions: S. cerevisiae YJM789 growth, higher = more signal, called active from +8 up or from −8 down
[13] = fission yeast growth modulation, primary screen, strain 972, OD600, 24 h, no modulator (AID 1090);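 note: basal condition with compound alone and no growth modifier present; test concentration not given here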; conditions: S. pombe 972 growth, higher = more signal, called active from +8 up or from −8 down
[14] = S. cerevisiae growth modulation with rapamycin, primary screen, strain BY4716, OD600, 96 h (AID 1091); conditions: higher = more signal, called active from +8 up or from −8 down; note: test concentration not given here
[15] = target: Torsin-1A-interacting protein 2 (Homo sapiens) (UniProt Q8NFQ8); experiment: LULL1 binders on small-molecule microarray, primary screen, cell lysate, human LULL1 lysate, 635/667 nm fluorescence (AID 1092); conditions: hLULL1 lysate binding, 635 nm fluorescence, higher = more signal;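 note: probe is lysate of COS7 cells overexpressing human LULL1; score merges per-feature 667 nm fluorescence with signal-to-noise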
[16] = E. coli growth modulation, two-sided OD650, primary screen, E. coli filamentation project, strain DRC41, 24 h (AID 1093); conditions: OD650, 24 h, higher = more signal, called active from +8 up or from −8 down;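 note: MC1000 strain lacking acrAB efflux and sulA so SOS filamentation is blocked; test concentration not given here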
[17] = small-molecule microarray binders of probe aLefty2, primary screen, biochemical, biotinylated probe, 635/667 nm fluorescence (AID 1094); conditions: higher = more signal;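 note: score merges spot fluorescence near 667 nm with spot signal-to-noise ratio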
[18] = test system: Noggin (protein binding on small-molecule microarray); experiment: Noggin binders on small-molecule microarray, primary screen, biochemical, 635/667 nm fluorescence (AID 1095); conditions: 635 nm fluorescence, higher = more signal;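 note: score merges 667 nm feature fluorescence with signal to noise over triplicate slides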
[19] = target: Neurogenic locus notch homolog protein 3 (Homo sapiens) (UniProt Q9UM47); experiment: NOTCH3 binders on small-molecule microarray, primary screen, biochemical, 635/667 nm fluorescence (AID 1096); conditions: NOTCH3 binding, 635 nm fluorescence, higher = more signal
[20] = small-molecule microarray binders of probe aEGFR, primary screen, biochemical, biotinylated probe, 635/667 nm fluorescence (AID 1097); conditions: higher = more signal;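 note: probe is a biotinylated anti-EGFR antibody binding compounds printed on slides; score combines fluorescence near 667 nm and signal to noise of each spot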

Sequence of Pro-neuregulin-1, membrane-bound isoform (Homo sapiens) (Q02297 whole entry, looked up, the tested form may be a part, canonical isoform): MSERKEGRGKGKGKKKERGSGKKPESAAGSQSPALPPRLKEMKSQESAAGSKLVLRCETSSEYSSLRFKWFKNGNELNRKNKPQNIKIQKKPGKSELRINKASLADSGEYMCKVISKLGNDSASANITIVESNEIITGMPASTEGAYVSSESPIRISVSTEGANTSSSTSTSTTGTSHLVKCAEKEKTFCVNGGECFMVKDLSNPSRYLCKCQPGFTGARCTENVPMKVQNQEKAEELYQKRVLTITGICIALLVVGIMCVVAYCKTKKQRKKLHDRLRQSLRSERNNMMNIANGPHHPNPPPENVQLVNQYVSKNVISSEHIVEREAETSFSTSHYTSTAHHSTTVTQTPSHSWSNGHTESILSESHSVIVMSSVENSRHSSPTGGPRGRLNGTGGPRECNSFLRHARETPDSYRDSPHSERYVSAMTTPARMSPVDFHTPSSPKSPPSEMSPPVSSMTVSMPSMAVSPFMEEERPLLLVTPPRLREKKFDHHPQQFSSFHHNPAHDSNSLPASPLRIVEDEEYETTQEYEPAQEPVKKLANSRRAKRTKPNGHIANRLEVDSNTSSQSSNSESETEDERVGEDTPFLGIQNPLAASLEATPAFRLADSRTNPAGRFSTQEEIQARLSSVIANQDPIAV
Sequence of Torsin-1A-interacting protein 2 (Homo sapiens) (Q8NFQ8 whole entry, looked up): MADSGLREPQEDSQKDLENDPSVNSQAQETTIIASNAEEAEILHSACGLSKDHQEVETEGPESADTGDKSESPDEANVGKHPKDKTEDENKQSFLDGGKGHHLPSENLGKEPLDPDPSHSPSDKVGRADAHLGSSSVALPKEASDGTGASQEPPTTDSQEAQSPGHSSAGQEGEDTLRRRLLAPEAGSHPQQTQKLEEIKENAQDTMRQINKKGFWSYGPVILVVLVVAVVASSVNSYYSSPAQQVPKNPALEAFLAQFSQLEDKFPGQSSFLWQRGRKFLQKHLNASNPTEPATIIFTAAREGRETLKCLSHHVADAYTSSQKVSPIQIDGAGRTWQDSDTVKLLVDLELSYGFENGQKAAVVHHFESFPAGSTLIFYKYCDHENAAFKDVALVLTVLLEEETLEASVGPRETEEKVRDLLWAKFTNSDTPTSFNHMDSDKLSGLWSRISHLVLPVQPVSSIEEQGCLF
Sequence of Neurogenic locus notch homolog protein 3 (Homo sapiens) (Q9UM47 whole entry, looked up): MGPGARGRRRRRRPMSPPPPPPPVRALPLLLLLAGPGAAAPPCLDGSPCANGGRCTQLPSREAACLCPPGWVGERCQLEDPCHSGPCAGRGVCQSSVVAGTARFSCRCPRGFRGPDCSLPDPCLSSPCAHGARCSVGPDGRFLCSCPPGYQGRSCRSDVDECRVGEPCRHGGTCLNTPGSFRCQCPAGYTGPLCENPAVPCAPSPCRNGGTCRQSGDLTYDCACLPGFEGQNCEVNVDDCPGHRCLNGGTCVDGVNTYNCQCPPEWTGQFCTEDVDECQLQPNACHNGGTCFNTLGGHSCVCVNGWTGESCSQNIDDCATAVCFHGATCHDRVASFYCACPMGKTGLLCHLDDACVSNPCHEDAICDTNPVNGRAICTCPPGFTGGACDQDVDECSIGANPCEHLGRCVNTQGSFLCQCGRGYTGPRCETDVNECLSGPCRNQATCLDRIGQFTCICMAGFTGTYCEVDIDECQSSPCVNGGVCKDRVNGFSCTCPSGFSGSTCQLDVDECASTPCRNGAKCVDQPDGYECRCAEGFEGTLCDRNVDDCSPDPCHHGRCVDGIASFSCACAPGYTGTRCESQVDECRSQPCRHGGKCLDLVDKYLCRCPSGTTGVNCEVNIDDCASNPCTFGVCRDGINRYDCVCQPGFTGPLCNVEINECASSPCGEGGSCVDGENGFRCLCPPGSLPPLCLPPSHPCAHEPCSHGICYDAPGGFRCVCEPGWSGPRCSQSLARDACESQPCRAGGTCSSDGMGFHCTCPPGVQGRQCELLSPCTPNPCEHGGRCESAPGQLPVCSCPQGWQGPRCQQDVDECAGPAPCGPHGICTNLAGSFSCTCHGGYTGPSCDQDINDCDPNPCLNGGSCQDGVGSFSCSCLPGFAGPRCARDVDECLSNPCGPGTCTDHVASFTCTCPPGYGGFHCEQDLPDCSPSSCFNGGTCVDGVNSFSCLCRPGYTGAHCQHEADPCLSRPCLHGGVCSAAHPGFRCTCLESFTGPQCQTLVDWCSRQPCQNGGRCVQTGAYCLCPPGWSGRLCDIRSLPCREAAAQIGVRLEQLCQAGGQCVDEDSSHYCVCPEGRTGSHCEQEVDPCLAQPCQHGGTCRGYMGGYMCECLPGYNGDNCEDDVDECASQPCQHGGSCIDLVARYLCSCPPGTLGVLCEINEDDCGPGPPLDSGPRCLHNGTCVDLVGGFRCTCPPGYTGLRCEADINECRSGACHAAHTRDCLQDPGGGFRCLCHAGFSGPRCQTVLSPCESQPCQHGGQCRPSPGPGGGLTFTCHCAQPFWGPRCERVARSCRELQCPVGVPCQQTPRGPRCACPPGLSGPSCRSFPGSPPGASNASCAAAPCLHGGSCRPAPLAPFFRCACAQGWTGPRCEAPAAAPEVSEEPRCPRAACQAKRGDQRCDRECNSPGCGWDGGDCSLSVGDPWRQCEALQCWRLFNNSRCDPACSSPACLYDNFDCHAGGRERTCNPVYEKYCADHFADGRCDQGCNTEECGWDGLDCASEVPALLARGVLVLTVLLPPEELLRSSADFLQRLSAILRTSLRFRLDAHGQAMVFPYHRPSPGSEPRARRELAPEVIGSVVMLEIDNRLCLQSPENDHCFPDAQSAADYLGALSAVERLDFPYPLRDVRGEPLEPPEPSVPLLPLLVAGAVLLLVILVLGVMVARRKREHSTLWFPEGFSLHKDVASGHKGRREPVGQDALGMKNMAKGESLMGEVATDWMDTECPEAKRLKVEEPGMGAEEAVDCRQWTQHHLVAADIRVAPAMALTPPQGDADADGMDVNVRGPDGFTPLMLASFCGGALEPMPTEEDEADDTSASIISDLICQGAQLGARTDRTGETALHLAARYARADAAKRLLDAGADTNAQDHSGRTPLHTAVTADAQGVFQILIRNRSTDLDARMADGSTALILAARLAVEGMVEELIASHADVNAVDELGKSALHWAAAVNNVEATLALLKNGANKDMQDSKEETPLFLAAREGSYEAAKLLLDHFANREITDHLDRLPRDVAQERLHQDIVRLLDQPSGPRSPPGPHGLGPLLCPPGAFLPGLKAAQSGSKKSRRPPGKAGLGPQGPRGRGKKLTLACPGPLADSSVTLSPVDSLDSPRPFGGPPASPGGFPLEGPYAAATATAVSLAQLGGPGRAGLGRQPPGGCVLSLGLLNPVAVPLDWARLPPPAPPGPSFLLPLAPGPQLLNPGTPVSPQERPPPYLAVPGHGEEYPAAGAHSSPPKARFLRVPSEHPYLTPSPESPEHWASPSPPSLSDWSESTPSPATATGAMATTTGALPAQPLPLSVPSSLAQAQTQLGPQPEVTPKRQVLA

Compound	composite z-score [1]	composite z-score [2]	composite z-score [3]	composite z-score [4]	composite z-score [5]	composite z-score [6]	composite z-score [7]	z-score [8]	composite z-score [9]	composite z-score [10]	composite z-score [11]	z-score [12]	z-score [13]	z-score [14]	composite z-score [15]	z-score [16]	composite z-score [17]	composite z-score [18]	composite z-score [19]	composite z-score [20]
CC(C)=NOCc1ccc(-c2cn([C@@H]3COC[C@H]3O)nn2)cc1	-0.401	0.032	-0.0268	0.543	0.31	-0.766	0.718	0.0937 (inactive)	0.169	0.0722	-0.253	0.279 (inactive)	0.132 (inactive)	-0.738 (inactive)	0.226	0.484 (inactive)	0.0434	0.485	-0.328	-0.0025
CCCNC(=O)OC[C@H]1O[C@H](CCON=C(C)CCN2CCc3nc(-c4ccccc4)c(-c4ccccc4)cc3C2)C=C[C@@H]1Oc1ccc(OC)cc1	-0.369	0.0379	-0.116	0.118	-0.247	0.48	0.524	0.198 (inactive)	0.142	-0.0994	0.497	1.12 (inactive)	-0.724 (inactive)	-3.57 (inactive)	1.04	0.385 (inactive)	-0.0638	0.553	-0.105	0.0321
CCOC(=O)C[C@H]1[C@H](OC(=O)c2ccccc2-c2ccccc2)[C@@H](NC(=O)Cc2ccc(OC)cc2)c2cc(OCCCO)ccc2N1C(=O)c1ccc2ccccc2n1	-0.21 and 0.27	0.266 and 0.395	-0.0781 and 0.16	0.27 and 0.319	0.305 and 0.361	0.147 and 0.653	-0.529 and 0.0101	-0.0725 (inactive) and 0.266 (inactive)	0.442 and 0.575	-0.0645 and -0.0672	-0.557 and 0.587	-0.321 (inactive) and -0.249 (inactive)	-0.0002 (inactive) and -0.478 (inactive)	-0.411 (inactive) and 0.456 (inactive)	0.347 and 0.379	2.43 (inactive) and 1.41 (inactive)	-0.0953 and 0.0397	0.248 and 0.329	0.0452 and 0.418	-0.0107 and 0.182
CC(C)OC(=O)C=C1C[C@@H](c2ccccc2)O[C@@H](c2ccccc2)O1	-0.682 and -0.0971	0.935 and 1.2	-0.0695 and 0.0305	1.04 and 1.05	1.45 and 1.59	0.482 and 1.23	1.1 and 1.18	-0.778 (inactive) and -0.828 (inactive)	0.904 and 0.743	0.194 and 0.126	1.5 and 1.54	-0.023 (inactive) and 0.548 (inactive)	-4.66 (inactive) and -7.08 (inactive)	-0.793 (inactive) and 0.632 (inactive)	3.33 and 3.12	0.551 (inactive) and 0.884 (inactive)	0.0528 and 0.269	1.09 and 0.798	1.09 and 1.13	0.302 and 0.366
CCOC(=O)C[C@H]1[C@H](OC(=O)c2ccccc2-c2ccccc2)[C@@H](NC(=O)c2ccccc2)c2cc(OCCCO)ccc2N1C(=O)c1ccc2ccccc2n1	-0.0767 and -0.127	0.455 and 0.0871	0.0047 and -0.094	0.507 and 0.191	0.708 and 0.964	-0.106 and 0.749	0.738 and 0.565	-0.129 (inactive) and -0.113 (inactive)	0.214 and 0.306	0.347 and -0.0994	-0.0222 and 1.19	-0.0469 (inactive) and -0.78 (inactive)	-0.19 (inactive) and 0.209 (inactive)	-0.0952 (inactive) and 0.0526 (inactive)	0.549 and 1.01	1.02 (inactive) and -0.728 (inactive)	-0.0437 and 0.0212	0.357 and 0.843	0.481 and 0.737	0.0323 and -0.0815
C=CCN(C(=O)C1N(c2c(Cl)cccc2CO)C(=O)C2C(C(=O)O)C3C=CC21O3)c1ccc(OC)cc1 (stereo not given)	0.778 and 0.859	-1.57 and -1.33	-0.119 and -0.252	-0.653 and -1.76	-1.09 and -1.92	-0.515 and -0.497	0.507 and -0.579	1.48 (inactive) and -1.39 (inactive)	-0.826 and -0.934	-0.283 and -0.517	-0.406 and -0.949	0.188 (inactive) and -1.76 (inactive)	0.0331 (inactive) and -1.23 (inactive)	-0.362 (inactive) and -0.691 (inactive)	-0.51 and -1.41	1.82 (inactive) and 2.06 (inactive)	-0.652 and -0.252	-1.05 and -1.85	-0.306 and -0.737	-0.327 and -0.236
C[N+](C)(C)CCCCCCNC(=O)[C@H]1C[C@H]2C(=O)N[C@@H](CCCC[N+](C)(C)C)C(=O)N2[C@H]1c1cccc(OCCO)c1	-0.54 and 1.52	0.5 and 0.444	-0.0546 and 0.0108	-0.232 and 0.0517	-0.004 and -0.276	0.55 and -0.353	1.2 and 1.47	3.98 (inactive) and 3.53 (inactive)	0.469 and 0.696	-0.293 and 0.535	1.46 and 0.0165	-2.56 (inactive) and 0.455 (inactive)	-1.18 (inactive) and -0.331 (inactive)	0.162 (inactive) and 1.01 (inactive)	2.99 and 0.566	0.598 (inactive) and -0.404 (inactive)	-0.0589 and 0.582	1.94 and 0.904	1.01 and -0.0712	-0.0703 and 0.127
C=C[C@@H](OC)[C@H](O)c1ccc(OC)c(O)c1	-0.407 and 0.724	0.415 and -0.675	0.177 and -0.175	0.0573 and -1.49	0.113 and -0.602	-0.44 and -0.559	0.225 and -0.758	0.0163 (inactive) and -0.152 (inactive)	-0.209 and -0.844	-0.0994 and -0.296	0.852 and -0.645	-0.722 (inactive) and -0.94 (inactive)	-0.322 (inactive) and -0.469 (inactive)	-0.116 (inactive) and -0.423 (inactive)	-0.1 and -0.81	0.77 (inactive) and 1.76 (inactive)	-0.17 and -0.109	0.941 and 0.0939	-0.233 and -1.14	-0.277 and -0.33
